In the library only some 2% were active in any assay of this set; here they are far more common.
697 NFkB inh: inhibitors of the PMA/ionomycin-induced NF-kB reporter in 697 B cells; inhibition, % at 4 µM; AID 435022; hit rate 0.33% among 330,000; 697 B-cell NF-kB luciferase reporter, 16 h; in the data active = inhibition above about 35%
Shn3 inh set2: inhibitors of Schnurri-3 3'UTR reporter in osteoblasts. Clone20 osteoblast Shn3 3'UTR firefly luciferase, 24 h. hit rate 0.52% among 360,000. inhibition, % at 12.5 µM. AID 588674;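 active = mean inhibition of at least 75% with every replicate also reaching 75%; inconclusive = mean inhibition at least 75% but some replicate below; inactive = mean inhibition below 75%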
Jurkat NFkB inh: inhibitors of the PMA/ionomycin-induced NF-kB reporter in Jurkat cells; PMA/ionomycin-induced NF-kB luciferase reporter, luminescence; inhibition, % at 4 µM; hit rate 0.53% among 330,000; in the data active = inhibition above about 50%
Beta apoptosis: blocks beta cell apoptosis; INS-1E cytokine-induced death, ATP luminescence, 48 h; percent of positive-control rescue, neutral wells zero; protection from apoptosis, % (concentration not given with the values); hit rate 0.8% among 300,000; AID 435005;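 active = Every replicate reaches about 75%, or at least half do and their mean reaches it too, limit read from the data; inconclusive = At least half of replicates reach the limit but their mean does not; inactive = Under half of replicates reach the limit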;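 note: higher means more ATP so stronger rescue from cytokine killing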
Calb FLC: affects C. albicans growth with fluconazole; C. albicans CaCi-2 (fluconazole-resistant clinical isolate) + fluconazole, Alamar Blue growth, 48 h; hit rate 0.57% among 300,000; AID 1979; growth inhibition, % (test concentration not listed);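 active = growth inhibition above about 58% in most replicates, limit read from the data, passing the limit was not always enough; inconclusive = exactly half the replicates above a set limit; inactive = most replicates below a set limit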;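 note: all wells also contain fluconazole at 8 µg/ml as a sub-toxic cotreatment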
Hits are given with their value; 0 = inactive; ? = inconclusive; - = not tested or not shown.

SMILES	697 NFkB inh	Shn3 inh set2	Jurkat NFkB inh	Beta apoptosis	Calb FLC
N#Cc1ccc(N/N=C/c2cn(-c3ccccc3)nc2-c2ccccc2)c([N+](=O)[O-])c1	0	0	0	87	0
CCC1(c2ccc(F)cc2)NC(=O)N(CC(=O)Nc2cccnc2Cl)C1=O (configuration not stated)	0	0	0	0	0
CCCCC(=O)NC(c1ccccc1OC)c1ccc2cccnc2c1O (configuration not stated)	0	94	0	96	96
CN(C)S(=O)(=O)c1ccc(N2CCCC2)c(C(=O)N2CCN(S(=O)(=O)c3ccc(F)c(F)c3)CC2)c1	-	0	-	-	-
CCOC(=O)N=Nc1c(O)n(CC(=O)OC)c2ccccc12	0	0	0	0	0
Cc1ccc(NC(=S)Nn2cnnc2)c(C)c1	0	0	0	0	82
Cc1ccccc1C(=O)N1CCC(C(=O)NN2C(=O)NC3(CCC(C)CC3)C2=O)CC1 (configuration not stated)	0	0	0	0	-
CC(=O)OC[C@]12CC[C@H]3[C@@](C)(CC[C@H]4C(C)(C)CCC[C@]34C)[C@@H]1CC(C1=CC(=O)OC1O)O2 (some centres not stated)	-	98.1	-	-	-
Cc1ccc(S(=O)(=O)Nc2cccc(C(=O)N3CCC(C(N)=O)CC3)c2)cc1	0	0	0	-	-
Cc1nnc(NC(=O)c2c(-c3ccccc3Cl)noc2C)s1	0	0	0	0	83
COc1ccc(/C=C/C(=O)C2CC2)cc1COc1c(C)cccc1C	0	0	0	0	97
O=C(CCN1C(=O)[C@@H]2Cc3ccccc3CN2C1=O)NCc1ccccc1Cl	0	0	0	0	0
CCn1ccc2cc(OC)ccc2c1=S	0	0	0	0	0
CC1=NN(c2nc(-c3ccc(C)cc3)cs2)C(=O)C1N=Nc1cccc(O)c1 (configuration not stated)	0	0	0	0	0
C[C@@H]1CCCCO[C@H](CN(C)C(=O)Nc2ccc(F)cc2)[C@@H](C)CN([C@H](C)CO)C(=O)c2cc(N(C)C)ccc2O1	-	0	-	-	-
Cc1cc(C)n2cc(COc3ccc4ccccc4c3)nc2n1	0	0	0	0	0
CCN1/C(=C/c2sc(-c3ccccc3C)c[n+]2C)Sc2ccccc21	-	90	-	-	106
Cc1ncc(CO)c(/C=N/NC(=O)c2ccc(O)cc2)c1O	0	0	0	0	0
COc1ccc(-c2nn(Cc3ccccc3)cc2C(=O)N2CCN(c3ccccn3)CC2)cc1OC	0	0	0	0	-
CC(=O)N(Cc1ccc(F)cc1)C1=C(NCCc2ccccc2)C(=O)c2ccccc2C1=O	0	0	0	106	87
CC(C)NC(=O)c1cc(-c2cccs2)nc2ccccc12	0	0	0	0	0
O=S(=O)(c1ccc(NC(=S)Nc2ccccc2)cc1)N1CCOCC1	0	0	0	-	0
CN(Cc1ccccn1)C(=O)C1CCC(=O)N(CCc2ccc(Cl)cc2)C1 (configuration not stated)	0	0	0	0	0
Cc1cc(C)nc(NC(=O)c2c(F)c(F)c(F)c(C(=O)Nc3cc(C)cc(C)n3)c2F)c1	0	0	0	0	0
O=C(CCl)Nc1c(C(=O)Nc2ccc3c(c2)OCCO3)oc2ccccc12	0	95	0	0	0
SMILES	697 NFkB inh	Shn3 inh set2	Jurkat NFkB inh	Beta apoptosis	Calb FLC
COc1ccc(-c2csc(N3CCN(S(=O)(=O)c4ccc5c(c4)NC(=O)CO5)CC3)n2)cc1	0	0	0	0	0
CCOC(=O)c1ccc2nc(NC(=O)c3cccs3)sc2c1	0	0	0	0	0
Cc1nc(N2CCC(C)CC2)c2c(C)c(C(=O)Nc3cccc(C(F)(F)F)c3)sc2n1	0	0	0	0	0
Nc1cc(N)nc(SCC(=O)NC(=O)NC2CCCC2)n1	0	0	0	0	-
Cc1cc(/C=c2/sc3nc4ccccc4n3c2=O)c(C)n1-c1ccccn1	0	91	0	0	0
C/C(=N\NC(=O)c1cccc2ccccc12)c1cccs1	0	0	0	0	0
Oc1c(Cl)cc(CN2CCCCC2)c2cccnc12	0	0	0	111	0
COCCN(CC(=O)NC1CCCCC1)C(=O)/C=C/C(=O)c1ccc(OC)cc1O	-	98	-	-	0
O=C(Nc1ccc(C(=O)Nc2ccccc2Cl)cc1)c1cccnc1	0	0	0	99	0
C/C(CC(=O)Nc1cc(C)ccn1)=N\NC(=O)c1cccc(C)c1O	0	0	0	0	94
Cc1cccc(-n2nc(C(=O)c3ccco3)cc(-c3nc4ccccc4[nH]3)c2=N)c1	0	0	0	0	97
COc1ccc2nc3n(c(=O)c2c1)-c1ccc(Cl)cc1C(=O)NC3Cc1ccc(O)cc1 (configuration not stated)	-	0	-	-	-
CCCCC(Br)C(=O)Nc1ccc(S(=O)(=O)Nc2cc(C)nc(C)n2)cc1 (configuration not stated)	0	0	0	0	0
CC(C)NS(=O)(=O)c1ccc(Br)c(C(=O)OC(C)C(=O)NC2CCCCC2C)c1 (configuration not stated)	0	0	0	0	0
COc1ccc(-c2cc3ccc(F)cc3cn2)cc1	0	0	0	0	-
NC(=S)N/N=C/c1ccc(-c2cc(Cl)ccc2Cl)o1	0	0	0	0	92.5
Cc1ccc(CC(=O)NNC(=O)c2cccs2)cc1C	0	0	0	-	-
COc1ccc(C)cc1Nc1n[n+](-c2ccccc2)c(-c2c(Cl)cccc2Cl)s1	0	-	0	99	0
Cc1ccc2c(c1)c(/C=C/c1cc[n+](C)cc1)c(C)n2C	0	0	0	90	89
O=C(N[C@@H]1C/C=C\C[C@@H](CC(=O)N(CCO)Cc2ccccc2)C(=O)NC[C@H](c2ccccc2)OC1=O)OCC1c2ccccc2-c2ccccc21	0	88	0	0	-
CSc1ncnc2c1cnn2-c1ccc(C)cc1C	0	0	0	0	0
COc1ccc(Cn2c(O)c(/C=N/NC(=O)c3cccnc3)c3ccccc3c2=O)cc1	-	0	-	-	103
CC(C)c1ccc(-c2nc3ccccc3s2)cc1	0	88	0	0	0
COc1ccc(Cl)c(Cn2c(NCc3ccco3)nc3c2c(=O)n(C)c(=O)n3C)c1	0	0	0	78	-
CC[N+](C)(CC)CCC(c1ccccc1)C1CCCCC1 (configuration not stated)	0	0	0	105	0
COc1cccc(S(=O)(=O)N(C)C[C@H]2OCc3cnnn3CCCC(=O)N([C@@H](C)CO)C[C@H]2C)c1	-	0	-	-	-
COc1cc(-c2n[nH]c(=S)n2/N=C/c2cccn2C)cc(OC)c1OC	0	0	0	0	0
C(=NNc1ccc2ccccc2n1)c1ccccn1	-	92	-	-	-
O=C(CSc1nnc(-c2ccccc2F)n1C1CCCCC1)N1CCCC1	0	0	0	-	0
O=C1CC2(CCN(C(=O)c3ccccc3F)CC2)Oc2ccccc21	0	87	0	0	0
